About 2,000 (36%) of roughly 5,500 compounds were called active. Not shown: some 18% with an inconclusive outcome. No stated cut-off is given here; in the data, active means normalized growth mostly below about 0.91 (no sharp cut-off); inconclusive means no clear call, values can overlap the other calls; inactive means mostly above about 0.92. The list shows a part of the results.
Assay: chemical genetic growth profiling, strain panel (AID 1159580);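 further: tested at 20 µM; growth read once vehicle control cultures reached saturation at 30 °C; 1 = growth at the plate median or of vehicle wells; lower values mean less growth of the strain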
Conditions: growth OD

Measured: normalized growth

CCCCCCCCCCCCCC(=O)OC1C(C)C2(O)C(C=C(CO)CC3(O)C(=O)C(C)=CC32)C2C(C)(C)C12OC(C)=O (centres undefined)
inactive: S. cerevisiae deletion strains, locus YJR043C, strain POL32, active compounds read low 1.03 | S. cerevisiae deletion strains, locus YJR075W, strain HOC1, active compounds read low 1 | S. cerevisiae deletion strains, locus YKL009W, strain mrt4, active compounds read low 0.973 | S. cerevisiae deletion strains, locus YKL068W, active compounds read low 1.01 | S. cerevisiae deletion strains, locus YKL085W, strain MDH1 (second series), active compounds read low 0.966 | S. cerevisiae deletion strains, locus YKL085W, strain MDH1, active compounds read low 0.966 | S. cerevisiae deletion strains, locus YKL160W, strain elf1, active compounds read low 1 | S. cerevisiae deletion strains, locus YKL190W, strain CNB1, active compounds read low 1.02 | S. cerevisiae deletion strains, locus YKR001C, strain vps1, active compounds read low 0.981 | S. cerevisiae deletion strains, locus YKR026C, strain gcn3, active compounds read low 0.964 | S. cerevisiae deletion strains, locus YKR091W, strain srl3, active compounds read low 0.979 | S. cerevisiae deletion strains, locus YLL001W, strain dnm1, active compounds read low 0.991 | S. cerevisiae deletion strains, locus YLL026W, active compounds read low 0.988 | S. cerevisiae deletion strains, locus YLL041C, strain sdh2, active compounds read low 0.984 | S. cerevisiae deletion strains, locus YLR027C, strain aat2, active compounds read low 0.992 | S. cerevisiae deletion strains, locus YLR039C, strain RIC1, active compounds read low 1.06 | S. cerevisiae deletion strains, locus YLR058C, strain SHM2, active compounds read low 0.996 | S. cerevisiae deletion strains, locus YLR102C, strain apc9, active compounds read low 0.998 | S. cerevisiae deletion strains, locus YLR221C, strain rsa3, active compounds read low 0.972 | S. cerevisiae deletion strains, locus YLR258W, strain gsy2, active compounds read low 0.988 | S. cerevisiae deletion strains, locus YLR262C, strain YPT6 (second series), active compounds read low 0.993 | S. cerevisiae deletion strains, locus YLR262C, strain YPT6, active compounds read low 0.988 | S. cerevisiae deletion strains, locus YLR268W, strain sec22, active compounds read low 1.01 | S. cerevisiae deletion strains, locus YLR320W, strain mms22, active compounds read low 0.974 | S. cerevisiae deletion strains, locus YLR330W, strain CHS5, active compounds read low 0.997 | S. cerevisiae deletion strains, locus YLR342W, strain FKS1 (second series), active compounds read low 1.03 | S. cerevisiae deletion strains, locus YLR342W, strain FKS1, active compounds read low 0.982 | S. cerevisiae deletion strains, locus YLR357W, strain rsc2, active compounds read low 0.954 | S. cerevisiae deletion strains, locus YLR370C, strain arc18, active compounds read low 0.988 | S. cerevisiae deletion strains, locus YLR371W, strain rom2, active compounds read low 0.994 | S. cerevisiae deletion strains, locus YLR384C, strain iki3, active compounds read low 0.99 | S. cerevisiae deletion strains, locus YLR418C, strain cdc73, active compounds read low 0.973 | S. cerevisiae deletion strains, locus YML016C, strain PPZ1, active compounds read low 1.03 | S. cerevisiae deletion strains, locus YML032C, strain rad52, active compounds read low 0.976 | S. cerevisiae deletion strains, locus YML120C, strain ndi1, active compounds read low 0.983 | S. cerevisiae deletion strains, locus YML124C, strain tub3, active compounds read low 0.998 | S. cerevisiae deletion strains, locus YMR058W, strain fet3, active compounds read low 0.983 | S. cerevisiae deletion strains, locus YMR078C, strain ctf18, active compounds read low 0.991 | S. cerevisiae deletion strains, locus YMR125W, strain sto1, active compounds read low 0.993 | S. cerevisiae deletion strains, locus YMR129W, active compounds read low 0.976 | S. cerevisiae deletion strains, locus YMR205C, strain PFK2, active compounds read low 0.926 | S. cerevisiae deletion strains, locus YMR223W, strain ubp8, active compounds read low 0.971 | S. cerevisiae deletion strains, locus YMR231W, strain pep5, active compounds read low 0.986 | S. cerevisiae deletion strains, locus YMR263W, strain SAP30, active compounds read low 1 | S. cerevisiae deletion strains, locus YMR307W, strain GAS1, active compounds read low 0.922 | S. cerevisiae deletion strains, locus YNL067W, strain RPL9B, active compounds read low 1.01 | S. cerevisiae deletion strains, locus YNL071W, strain lat1, active compounds read low 0.991 | S. cerevisiae deletion strains, locus YNL128W, strain TEP1, active compounds read low 1.01 | S. cerevisiae deletion strains, locus YNL153C, strain GIM3, active compounds read low 0.999 | S. cerevisiae deletion strains, locus YNL209W, strain ssb2, active compounds read low 0.99 | S. cerevisiae deletion strains, locus YNL233W, strain BNI4, active compounds read low 1 | S. cerevisiae deletion strains, locus YNL248C, strain rpa49, active compounds read low 0.995 | S. cerevisiae deletion strains, locus YNL250W, strain rad50, active compounds read low 0.981 | S. cerevisiae deletion strains, locus YNL271C, strain bni1, active compounds read low 1 | S. cerevisiae deletion strains, locus YNL298W, strain CLA4, active compounds read low 0.976 | S. cerevisiae deletion strains, locus YNL307C, strain MCK1, active compounds read low 0.99 | S. cerevisiae deletion strains, locus YNL322C, strain KRE1 (second series), active compounds read low 0.978 | S. cerevisiae deletion strains, locus YNL322C, strain KRE1, active compounds read low 0.997 | S. cerevisiae deletion strains, locus YNR049C, strain mso1, active compounds read low 0.981 | S. cerevisiae deletion strains, locus YNR052C, strain pop2, active compounds read low 0.995 | S. cerevisiae deletion strains, locus YOL006C, strain TOP1, active compounds read low 1.03 | S. cerevisiae deletion strains, locus YOL012C, strain htz1 0.932 | S. cerevisiae deletion strains, locus YOL147C, strain pex11, active compounds read low 0.99 | S. cerevisiae deletion strains, locus YOR001W, strain rrp6, active compounds read low 1.01 | S. cerevisiae deletion strains, locus YOR061W, strain CKA2, active compounds read low 1.02 | S. cerevisiae deletion strains, locus YOR069W, strain VPS5, active compounds read low 1.02 | S. cerevisiae deletion strains, locus YOR070C, strain gyp1, active compounds read low 0.987 | S. cerevisiae deletion strains, locus YOR080W, strain dia2, active compounds read low 0.977 | S. cerevisiae deletion strains, locus YOR083W, strain WHI5, active compounds read low 1.01 | S. cerevisiae deletion strains, locus YOR106W, strain vam3, active compounds read low 0.999 | S. cerevisiae deletion strains, locus YOR136W, strain idh2, active compounds read low 0.981 | S. cerevisiae deletion strains, locus YOR144C, strain elg1, active compounds read low 1 | S. cerevisiae deletion strains, locus YOR184W, strain ser1, active compounds read low 0.979 | S. cerevisiae deletion strains, locus YOR265W, strain rbl2, active compounds read low 0.997 | S. cerevisiae deletion strains, locus YOR270C, strain vph1, active compounds read low 0.948 | S. cerevisiae deletion strains, locus YOR290C, strain snf2, active compounds read low 0.947 | S. cerevisiae deletion strains, locus YOR316C, strain cot1, active compounds read low 0.994 | S. cerevisiae deletion strains, locus YPL051W, strain arl3, active compounds read low 1.02 | S. cerevisiae deletion strains, locus YPL055C, strain LGE1, active compounds read low 1.02 | S. cerevisiae deletion strains, locus YPL078C, strain atp4, active compounds read low 0.989 | S. cerevisiae deletion strains, locus YPL106C, strain sse1, active compounds read low 0.985 | S. cerevisiae deletion strains, locus YPL240C, strain hsp82, active compounds read low 0.961 | S. cerevisiae deletion strains, locus YPL241C, strain CIN2, active compounds read low 0.972 | S. cerevisiae deletion strains, locus YPR119W, strain clb2, active compounds read low 0.993 | S. cerevisiae deletion strains, locus YPR141C, strain kar3, active compounds read low 0.986 | S. cerevisiae deletion strains, locus YPR163C, strain tif3, active compounds read low 0.998 | S. cerevisiae deletion strains, locus YPR167C, strain met16, active compounds read low 1 | S. cerevisiae deletion strains, strain wtn01, active compounds read low 1.01 | S. cerevisiae strains, strain wild type, active compounds read low 1.04
